Data: PubChem BioAssay
Active and inactive are the calls of the source. Unless noted, how the calls were made is not given here.

Tests used:
[1] = tested on: Wnt5a (protein binding on small-molecule microarray); test: small molecules binding Wnt5a protein – biophysical, small-molecule microarray, 635/667 nm fluorescence, primary screen (AID 1142); conditions: 635 nm fluorescence, higher = more signal;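 further: fluorescence read at 667 nm with signal to noise per printed feature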
[2] = ATP-based viability of Huh7 replicon cells – cell-based, CellTiter-Glo luminescence, basal, 48 h, cytotoxicity control for HCV replication inhibitor project, primary screen (AID 1143); conditions: higher = more signal, called active from +8 up or from −8 down;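 further: Huh7 hepatoma cells carrying a hepatitis C replication reporter with no stimulus; test concentration not given here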
[3] = Pseudomonas biofilm growth suppression – PAO1 strain, BacTiter-Glo luminescence, LB-PBS, primary screen (AID 1144); conditions: P. aeruginosa PAO1 biofilm, 12 h, higher = more signal
[4] = basal CRE-LacZ reporter activity in PC12 – cell-based, unstimulated, primary screen (AID 1145); conditions: no forskolin, luminescence, 4.5 h, higher = more signal, called active from +8 up or from −8 down
[5] = forskolin-driven CRE-LacZ activity in PC12 – cell-based, CRE-LacZ reporter, forskolin-stimulated, primary screen (AID 1146); conditions: luminescence, 4.5 h, higher = more signal, called active from +8 up or from −8 down;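 further: PC12 cells with 6xCRE LacZ reporter stimulated by forskolin 10 µM; beta-galactosidase reporter signal reflecting CREB driven transcription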
[6] = target: Streptavidin (Streptomyces avidinii) (UniProt P22629); test: compounds binding control protein streptavidin – biophysical, small-molecule microarray, 635/667 nm fluorescence, artefact control for SMM compound annotation, primary screen (AID 1147); conditions: higher = more signal;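 further: signal reflects streptavidin binding to arrayed compounds as a control protein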
Chain of Streptavidin (Streptomyces avidinii) (P22629 whole entry, looked up): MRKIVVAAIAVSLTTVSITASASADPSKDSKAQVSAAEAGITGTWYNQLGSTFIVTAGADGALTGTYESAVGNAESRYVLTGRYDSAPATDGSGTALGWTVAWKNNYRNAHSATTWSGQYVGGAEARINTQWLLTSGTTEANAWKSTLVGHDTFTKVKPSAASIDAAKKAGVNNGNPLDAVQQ

[7] = probe aInhba binding on compound microarray – biochemical, small-molecule microarray, 635/667 nm fluorescence, primary screen (AID 1148); conditions: higher = more signal;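 further: score merges 667nm spot fluorescence with signal-to-noise for antibody binding to printed compounds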
[8] = target: Torsin-1A (Homo sapiens) (UniProt O14656); test: TOR1A wild-type binding on microarray – cell lysate, small-molecule microarray, lysate, 635/667 nm, primary screen (AID 1149); conditions: COS7 hTOR1A-WT lysate, 635 nm fluorescence, higher = more signal
Chain of Torsin-1A (Homo sapiens) (O14656 whole entry, looked up): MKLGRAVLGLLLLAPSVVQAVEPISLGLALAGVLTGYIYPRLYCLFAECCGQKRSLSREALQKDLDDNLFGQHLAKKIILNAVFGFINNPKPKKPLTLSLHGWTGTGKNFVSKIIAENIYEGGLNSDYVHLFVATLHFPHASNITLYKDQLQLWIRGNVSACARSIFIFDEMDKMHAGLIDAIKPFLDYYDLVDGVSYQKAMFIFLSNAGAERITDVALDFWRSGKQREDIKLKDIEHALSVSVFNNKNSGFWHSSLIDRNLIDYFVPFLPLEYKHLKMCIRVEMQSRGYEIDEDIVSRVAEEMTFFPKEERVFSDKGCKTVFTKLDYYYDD

[9] = target: Torsin-1A (Homo sapiens) (UniProt O14656); test: torsin A mutant lysate binding on microarrays – cell lysate, small-molecule microarray, COS7 lysate, 635/667 nm fluorescence, primary screen (AID 1150); conditions: COS7 hTOR1A mutant lysate, 635 nm fluorescence, higher = more signal;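 further: score pools 667 nm emission and signal to noise measuring lysate protein binding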
[10] = tested on: Sonic hedgehog protein (Shh); test: Sonic hedgehog microarray binding compounds – biochemical, small-molecule microarray, 635/667 nm fluorescence, primary screen (AID 1151); conditions: 635 nm fluorescence, higher = more signal;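 further: Shh protein binding to compounds spotted on small-molecule microarray slides; score combines spot fluorescence intensity with signal-to-noise across triplicate slides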
[11] = optical density shifts of acrAB sulA E. coli – strain DRC41, OD650, 48 h, E. coli filamentation inducer project, primary screen (AID 1152); conditions: higher = more signal, called active from +8 up or from −8 down;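 further: E. coli MC1000 strain DRC41 lacking acrAB efflux pump and sulA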
[12] = probe aLefty1 binding on compound microarray – biochemical, small-molecule microarray, 635/667 nm fluorescence, primary screen (AID 1153); conditions: higher = more signal;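 further: score merges spot fluorescence with signal-to-noise ratio from the scanned slide images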
[13] = plasmodial surface anion channel blockers, osmotic lysis – cell-based, P. falciparum Indochina, OD700, 1 h, primary screen (AID 1154); conditions: P. falciparum Indochina infected RBC osmotic lysis, higher = more signal, called active from +8 up or from −8 down
[14] = plasmodial surface anion channel blockers, osmotic lysis – cell-based, P. falciparum Indochina, OD700, 2 h, primary screen (AID 1155);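 further: lysis reports solute entry through the parasite surface anion channel PSAC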; conditions: P. falciparum Indochina infected erythrocytes, higher = more signal, called active from +8 up or from −8 down
[15] = changes in parasitized red cell lysis, either direction – P. falciparum Indochina, OD700, 3 h, PSAC antagonist project, primary screen (AID 1156); conditions: P. falciparum-infected erythrocytes, osmotic lysis, higher = more signal, called active from +8 up or from −8 down
[16] = plasmodial surface anion channel blockers, osmotic lysis – cell-based, P. falciparum Indochina, OD700, 18 h, primary screen (AID 1157); conditions: P. falciparum Indochina infected erythrocytes, osmotic lysis OD700, 18 h; higher = more signal, called active from +8 up or from −8 down
[17] = S6 kinase pathway phospho-S6 level changes – cell-based, A549, cytoblot, luminescence, serum-stimulated, primary screen (AID 1158); conditions: 5 h, higher = more signal;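 further: serum-stimulated A549 lung adenocarcinoma cells; signal is phosphorylated S6 detected by cytoblot immunostaining with HRP secondary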
[18] = target: NADPH oxidase 2 (Homo sapiens) (UniProt P04839); test: compounds shifting NOX2 Amplex Red fluorescence – cell-based, HEK293-NOX2, PMA-stimulated, NOX inhibitor project, primary screen (AID 1159); conditions: 45 min, higher = more signal, called active from +8 up or from −8 down; further: test concentration not given here
Chain of NADPH oxidase 2 (Homo sapiens) (P04839 whole entry, looked up): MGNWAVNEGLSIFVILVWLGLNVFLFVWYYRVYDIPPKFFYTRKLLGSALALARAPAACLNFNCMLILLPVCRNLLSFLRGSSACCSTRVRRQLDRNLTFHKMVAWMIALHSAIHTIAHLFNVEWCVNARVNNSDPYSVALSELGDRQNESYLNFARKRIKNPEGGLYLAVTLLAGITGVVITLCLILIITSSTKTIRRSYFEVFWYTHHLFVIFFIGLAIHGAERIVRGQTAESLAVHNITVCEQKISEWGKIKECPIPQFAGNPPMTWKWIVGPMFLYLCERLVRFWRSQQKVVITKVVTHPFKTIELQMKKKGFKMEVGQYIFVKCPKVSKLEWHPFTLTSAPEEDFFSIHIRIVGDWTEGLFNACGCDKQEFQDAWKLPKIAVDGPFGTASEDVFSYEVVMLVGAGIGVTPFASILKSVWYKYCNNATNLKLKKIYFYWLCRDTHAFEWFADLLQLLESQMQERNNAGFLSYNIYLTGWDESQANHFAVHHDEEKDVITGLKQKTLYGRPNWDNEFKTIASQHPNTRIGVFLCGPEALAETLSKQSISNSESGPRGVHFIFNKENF

[19] = target: NADPH oxidase 4 (Homo sapiens) (UniProt Q9NPH5); test: compounds shifting NOX4 Amplex Red fluorescence – cell-based, HEK293-NOX4, tetracycline-induced, NOX inhibitor project, primary screen (AID 1160); conditions: HEK293-NOX4, Amplex Red H2O2 fluorescence, 45 min; higher = more signal, called active from +8 up or from −8 down
Chain of NADPH oxidase 4 (Homo sapiens) (Q9NPH5 whole entry, looked up): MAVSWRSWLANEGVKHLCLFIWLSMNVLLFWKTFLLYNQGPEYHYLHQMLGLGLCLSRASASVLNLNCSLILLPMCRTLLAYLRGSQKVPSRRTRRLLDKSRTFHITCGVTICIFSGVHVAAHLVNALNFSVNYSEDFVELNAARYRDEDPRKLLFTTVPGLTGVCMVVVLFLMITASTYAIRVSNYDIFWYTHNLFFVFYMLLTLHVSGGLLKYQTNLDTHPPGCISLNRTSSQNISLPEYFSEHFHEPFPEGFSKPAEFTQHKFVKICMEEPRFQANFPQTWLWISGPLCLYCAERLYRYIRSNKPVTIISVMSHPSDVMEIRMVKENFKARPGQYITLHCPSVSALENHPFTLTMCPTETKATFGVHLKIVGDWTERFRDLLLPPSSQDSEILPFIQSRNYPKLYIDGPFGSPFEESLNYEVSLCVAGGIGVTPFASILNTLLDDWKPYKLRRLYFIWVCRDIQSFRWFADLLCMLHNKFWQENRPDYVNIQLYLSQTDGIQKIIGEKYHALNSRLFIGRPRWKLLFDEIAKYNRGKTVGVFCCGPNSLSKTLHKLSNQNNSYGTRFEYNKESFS

[20] = target: NADPH oxidase 5 (Homo sapiens) (UniProt Q96PH1); test: compounds shifting NOX5 Amplex Red fluorescence – cell-based, HEK293-NOX5, NOX inhibitor project, primary screen (AID 1161); conditions: HEK293-NOX5, ionomycin, 45 min, higher = more signal
Chain of NADPH oxidase 5 (Homo sapiens) (Q96PH1 whole entry, looked up): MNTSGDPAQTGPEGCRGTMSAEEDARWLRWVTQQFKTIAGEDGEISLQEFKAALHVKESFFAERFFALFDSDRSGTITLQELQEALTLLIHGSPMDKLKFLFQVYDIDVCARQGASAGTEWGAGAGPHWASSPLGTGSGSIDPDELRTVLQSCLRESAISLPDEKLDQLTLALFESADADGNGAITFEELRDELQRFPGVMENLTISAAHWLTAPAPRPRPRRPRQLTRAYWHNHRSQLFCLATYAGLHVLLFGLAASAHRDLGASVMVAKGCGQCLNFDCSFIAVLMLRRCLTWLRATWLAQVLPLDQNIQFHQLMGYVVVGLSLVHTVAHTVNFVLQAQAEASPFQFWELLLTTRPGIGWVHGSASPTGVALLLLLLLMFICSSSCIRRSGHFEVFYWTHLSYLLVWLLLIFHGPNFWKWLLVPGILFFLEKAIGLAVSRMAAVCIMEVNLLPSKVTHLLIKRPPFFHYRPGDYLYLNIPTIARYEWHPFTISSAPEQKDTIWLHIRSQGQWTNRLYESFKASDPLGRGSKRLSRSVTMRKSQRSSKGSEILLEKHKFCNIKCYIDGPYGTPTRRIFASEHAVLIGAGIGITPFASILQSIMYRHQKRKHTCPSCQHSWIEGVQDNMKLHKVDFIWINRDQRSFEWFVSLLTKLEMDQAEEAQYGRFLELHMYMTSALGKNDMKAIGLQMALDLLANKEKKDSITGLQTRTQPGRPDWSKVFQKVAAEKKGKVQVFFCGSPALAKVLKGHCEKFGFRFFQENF

Row | SMILES | composite z-score [1] | z-score [2] | z-score [3] | z-score [4] | z-score [5] | composite z-score [6] | composite z-score [7] | composite z-score [8] | composite z-score [9] | composite z-score [10] | z-score [11] | composite z-score [12] | z-score [13] | z-score [14] | z-score [15] | z-score [16] | z-score [17] | z-score [18] | z-score [19] | z-score [20]
1 | COCCOC(=O)N1C(=O)[C@@]2(c3ccccc31)[C@H](C(=O)N1CCN(c3ncccn3)CC1)[C@H]1C(=O)O[C@H](c3ccccc3)[C@H](c3ccccc3)N1[C@@H]2c1ccccc1OCCO | 0.404 | -4.29 (inactive) | -1.51 (inactive) | -2.11 (inactive) | -0.885 (inactive) | 0.631 | -0.0323 | 0.545 | 0.0291 | 1.53 | 2.86 (inactive) | 0.867 | 10 (active) | 1.18 (inactive) | -0.427 (inactive) | 0.0951 (inactive) | 1.89 | 0.89 (inactive) | 1.09 (inactive) | 0.791
2 | CN(C)CCCCNC(=O)[C@H]1C[C@H]2C(=O)NCC(=O)N2[C@H]1c1ccc(O)cc1 | -0.311 | 0.153 (inactive) | 0.0384 (inactive) | -0.943 (inactive) | -0.489 (inactive) | -0.761 | -0.344 | -0.0276 | 1.07 | 1.57 | 0.327 (inactive) | -0.417 | 2.9 (inactive) | 0.552 (inactive) | 0.447 (inactive) | 0.3 (inactive) | -0.468 | 1.06 (inactive) | 1.09 (inactive) | 1.18
3 | O=C1C[C@]2(c3ccc([N+](=O)[O-])cc3)C(=O)N(C3CC3)c3cc(CO)ccc3[C@H]2N1C1CCCCC1 | -0.0069 | 1.09 (inactive) | -0.21 (inactive) | 0.802 (inactive) | 0.634 (inactive) | 0.358 | -0.159 | -0.145 | -0.192 | 0.147 | -0.348 (inactive) | 0.91 | -0.58 (inactive) | 0.0608 (inactive) | -1.35 (inactive) | -0.0894 (inactive) | -0.278 | 0.0692 (inactive) | 0.987 (inactive) | 0.0695
4 | CCOC(=O)C[C@H]1[C@H](OC(=O)Cc2ccc3c(c2)OCO3)[C@@H](NC(=O)Cc2ccc(OC)cc2)c2cc(OCCCO)ccc2N1C(=O)Cc1ccc(OC)cc1 | -0.31 | -0.972 (inactive) | -0.805 (inactive) | 1.52 (inactive) | -0.0811 (inactive) | 0.699 | -0.154 | 0.142 | 0.209 | 0.106 | 1.91 (inactive) | -0.15 | 10.7 (active) | 0.647 (inactive) | -1.02 (inactive) | -0.395 (inactive) | 1.68 | -0.988 (inactive) | 0.754 (inactive) | 0.404
5 | COc1ccc(C(O)C2C=CC3C(=O)N(c4ccccc4)C(=O)C3N2Nc2ccc(C#N)cc2)cc1OCc1ccccc1 (stereo not given) | 0.512 | 0.0667 (inactive) | -0.753 (inactive) | 1.39 (inactive) | 0.338 (inactive) | 1.65 | 0.274 | 0.056 | 1.12 | -0.189 | -1.37 (inactive) | 0.482 | 9.41 (active) | 2.2 (inactive) | 0.918 (inactive) | 1.27 (inactive) | -0.98 | -1.69 (inactive) | -2.41 (inactive) | -2.45
6 | CCCCCCc1nc(-c2ccc(-c3ccc(Cl)c(Cl)c3)o2)cc2c1[Si](C(C)C)(C(C)C)OC2 | -0.905 | -5.45 (inactive) | -1.51 (inactive) | -0.621 (inactive) | 1.29 (inactive) | -1.24 | -0.261 | -1.83 | -0.526 | -0.583 | 0.615 (inactive) | -0.193 | 3.45 (inactive) | 0.259 (inactive) | 0.78 (inactive) | -0.84 (inactive) | 1.6 | -5.23 (inactive) | -4.25 (inactive) | -7.11
7 | O=C1[C@H]2C=C(I)[C@H](C[C@@H]2OCCCCCCO)[C@@]12CO2 | -0.302 | 0.567 (inactive) | -0.04 (inactive) | 1.21 (inactive) | 1.77 (inactive) | -0.324 | 0.255 | 0.349 | 0.541 | 1.07 | -1.02 (inactive) | 0.0834 | 5.11 (inactive) | 0.713 (inactive) | 0.487 (inactive) | 0.035 (inactive) | -0.251 | -0.212 (inactive) | 0.645 (inactive) | -1.22
8 | COCC(=C=CC[C@H](O)c1ccccc1OCCO)C[C@H](O)COCc1ccccc1 | 1.16 | -0.729 (inactive) | 1.27 (inactive) | 5.1 (inactive) | 0.497 (inactive) | 0.259 | 0.0541 | 1.29 | 1.13 | 1.73 | -0.186 (inactive) | 0.131 | 9.07 (active) | 1.07 (inactive) | 0.287 (inactive) | 0.896 (inactive) | -0.408 | 0.0204 (inactive) | -1.22 (inactive) | -1.92
